KB-3-1 tox: KB-3-1 parental cell cytotoxicity; KB-3-1 viability, CellTiter-Glo ATP luminescence, 72 h; AID 1347075; Potency, µM (doses to about 46.1 µM), hits mostly cytotoxic; 1.4% of 400,000 active; further: nearly all actives have a fitted effect of over 60% in size
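Using CellTiter-Glo luminescence, growth of non-resistant KB-3-1 adenocarcinoma cells is assessed 72 h after pin-tool compound addition at 37 °C. Normalized responses across the concentration series yield fitted curves.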
S2 tox: cell viability loss in ATXN counter-screen; S2 cells (HEK-293 line with an ATXN2-luciferase reporter) viability, CellTiter-Fluor protease fluorescence, 24 h; Potency, µM (doses to about 56.7 µM), hits mostly cytotoxic; 0.49% of 400,000 active; AID 651635; further: nearly all actives have a fitted effect of over 40% in size
ATXN2 expr inh: ATXN2 expression inhibition; HEK-293 ATXN2-luciferase reporter, luminescence, 24 h; Potency, µM (series often up to 57 µM), most hits filed as inhibitors; 0.72% of 360,000 active; AID 1745845; further: nearly all actives have a fitted effect of over 55% in size
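ATXN2-luciferase reporter cells (luciferase flanked by upstream and downstream ATXN2 gene portions) were treated 24 h at 37 °C with compounds at up to 57 uM. SteadyGlo luminescence gave expression; GF-AFC fluorescence gave viability.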
HepG2 tox: kills HepG2 cells in TGF-b inhibitor counter-screen; Potency, µM (doses to about 46.1 µM), usual class: cytotoxic; HepG2 CAGA-GFP viability, ATP luminescence, 18 h; 0.76% of 410,000 active
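HepG2 CAGA-GFP cells (1000/well, DMEM with 1% FBS) received compound, then TGF-beta at 500 pg/mL final, and were incubated 18 hours at 37 degrees C. Viability was read by CellTiter-Glo luminescence. Media-only wells were set as complete cell-killing and DMSO as no toxicity.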
KB-V1 cytotox: KB-V1 MDR subline cytotoxicity; KB-V1 MDR cells viability, CellTiter-Glo, 72 h; Potency, µM (top dose mostly 46.1 µM), most hits filed as cytotoxic; 3.4% of 400,000 active; AID 1347076; further: nearly all actives have a fitted effect of over 60% in size
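Cytotoxicity toward P-gp-expressing KB-V1 cells was determined as loss of CellTiter-Glo luminescence after 72 h at 37 degrees C. Compounds were tested in quantitative HTS format across a concentration range, with curves fitted to normalized data.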
TGFb SMAD3 inh: inhibitors of TGF-b signaling; 1.2% of 410,000 active; HepG2 CAGA-GFP TGF-b/SMAD3 reporter, GFP fluorescence, 18 h; TGF-beta stimulated, 500 pg/mL final; Potency, µM (doses to about 46.1 µM), hits mostly inhibitors; AID 588855; further: nearly all actives have a fitted effect of over 65% in size
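Smad-responsive CAGA-GFP expression was quantified in HEPG2 cells exposed to compounds and 500 pg/mL final TGF-beta for 18 h at 37 degrees C; unstimulated wells defined full inhibition.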
Numbers stand for hits; - = inactive; ? = inconclusive; . = no result shown; [ ] = another dose, or the depositor's remark. Hits are enriched below; roughly 5.9% of the tested compounds scored in any of these assays. The call rests on the fitted dose curve; in most records, active means well fitted curve in the direction sought with a large enough effect; inconclusive means small, poorly fitted or top-dose-only effect, or another doubt; inactive means no such curve, though single readings can be large; an effect the other way counts as inactive or inconclusive.

SMILES	KB-3-1 tox	S2 tox	ATXN2 expr inh	HepG2 tox	KB-V1 cytotox	TGFb SMAD3 inh
COc1cccc(C2C(C(N)=O)=C(C)Nc3ncnn32)c1 (centres undefined)	-	-	-	-	-	-
Cn1c(SCc2ccccc2)nc(N)c(N=O)c1=O	-	?	.	10µM	-	?
CCOc1ccc(NC(=O)c2ccc(F)c(S(=O)(=O)N3CCN(c4ccccn4)CC3)c2)cc1	-	-	-	-	2.31µM	?
NC(=S)n1[nH]c(-c2ccc([N+](=O)[O-])cc2)c(N=Nc2ccc(O)cc2)c1=O	-	-	-	-	-	-
O=c1cc(N2CCN(Cc3ccccc3)CC2)[nH]c(=O)n1Cc1ccc(F)cc1	-	-	-	-	-	-
O=C(NCc1ccccc1F)c1cc2ccccn2n1	-	-	-	-	-	-
O=C(C[n+]1ccccc1Cl)c1ccc(F)cc1	-	.	.	-	-	-
CCCCCCn1ccc(=N)cc1	8.2µM	-	?	-	-	-
CC(=O)OC[C@@H]1CN(Cc2ccccc2)C[C@H](n2cnc3c(Nc4ccccc4)ncnc32)O1	-	-	-	16µM	-	-
Cc1cc(NC(=O)CSc2nc(-c3ccc(Cl)cc3)cs2)no1	-	-	-	-	-	-
CCCC1=C(C(=O)OCC)C(c2ccc(N(C)C)cc2)n2ncnc2N1 (centres undefined)	?	?	-	-	18µM	-
CCN(CC(=O)NCc1ccc(F)cc1)C(=O)COc1ccc2ccccc2c1	-	-	-	-	15µM	-
COc1ccc2ccccc2c1/C=N/NC(=O)c1cccc(C)c1	-	-	.	-	-	-
CCOC(=O)c1ccc(N2C(=O)c3n[nH]c(-c4ccco4)c3C2c2cccc(F)c2)cc1 (centres undefined)	-	?	?	15.8µM	-	?
CCCCCCCCCCn1c2c(c(=N)c3c1CCC3)CCC2	?	?	?	-	-	13µM
CC(C)C[C@H]1CN([C@@H](CC(C)C)CN2CCC[C@@H]2CN2C(=O)C(=O)NC[C@@H]2Cc2ccccc2)C(=O)C(=O)N1CC1CCCCC1	-	?	-	-	?	18µM
CCCCOc1ccc(C(=O)Nc2ccc(N3CCN(C(C)=O)CC3)cc2)cc1	-	-	-	-	2.59µM	-
CN(C)c1cccc(-c2ncnc(N3CCC(C(N)=O)CC3)n2)c1	-	.	.	.	-	.
COc1ccc(C2=NC(C)(C)N(CC(=O)Nc3ccc(F)c(F)c3)C2=O)cc1	.	.	.	-	.	.
Cc1[nH]c2ccccc2c1/C=C/C(=O)c1ccncc1	-	.	-	-	-	-
COc1ccc(NS(=O)(=O)c2cc(Br)cc3c2N(C(C)=O)CC3)cc1	4.1µM	-	-	-	9.2µM	-
CN(CC(=O)Nc1c(Cl)cccc1Cl)C(=O)c1cc2ccccc2cc1O	-	-	-	-	-	-
O=C(Nc1cccc(C(F)(F)F)c1)c1cccnc1N1CCOCC1	-	-	.	-	-	-
Cn1cc(S(=O)(=O)c2cccc(Cl)c2)c(=O)c2cc(F)c(N3CCCCCC3)cc21	.	.	.	-	.	-
Cc1cccc(-n2c(C)cc(/C=N/n3cnnc3)c2C)c1	?	-	-	-	18µM	-
SMILES	KB-3-1 tox	S2 tox	ATXN2 expr inh	HepG2 tox	KB-V1 cytotox	TGFb SMAD3 inh
C=CCC[C@H](Cc1ccc(F)cc1)C(=O)OC[C@H](Cc1c[nH]c2ccccc12)NC(=O)[C@@H](CC=C)CC(=O)N[C@@H](CO)Cc1ccccc1	?	18µM	16µM	13µM	-	?
CC/C(=C/c1ccccc1)c1cc(Oc2ccccc2)cc2oc3ccccc3c12	-	.	.	-	-	-
Cc1ccc(O)c2ncccc12	.	?	16µM	.	.	.
O=C(O)/C=C/c1ccc2c(c1)S(=O)(=O)N(C1CCCC1)[C@H]2CC(=O)O	-	.	.	-	-	-
COc1ccc(N(CC(=O)Nc2cc(C)ccc2C)S(=O)(=O)c2c(C)noc2C)cc1	?	-	-	-	?	-
CCOc1ccccc1CNc1nc2nc(C)c(CC(=O)OC)c(=O)n2[nH]1	-	-	-	-	?	-
CC(C)(C)N(Cc1ccccc1)C(=O)COC(=O)c1ccccc1SCC(=O)N1CCCC1	-	-	-	-	20.6µM	-
Cc1cc(C)c(S(=O)(=O)N2CCCOC2CNC(=O)C(=O)NCCc2c[nH]c3ccccc23)c(C)c1 (centres undefined)	-	-	-	-	16µM	?
COc1ccc(C(=O)NC(=C(Cl)Cl)S(=O)(=O)c2ccc(C)cc2)cc1	?	-	?	-	?	?
COc1ccc(-c2n(CC(=O)OC3CC(C)CCC3C(C)C)c3ccccc3[n+]2C)cc1 (centres undefined)	?	?	7.52µM	11.2µM	?	5.01µM
O=C(NCCc1nc2ccccc2n1CCCOc1ccc(Cl)cc1)C1CCCCC1	.	.	.	-	.	18µM
Cc1cc(NC(=O)CCCN2C(=O)/C(=C/c3ccccc3Cl)SC2=S)no1	?	-	?	-	21µM	-
CCn1c(=O)c2cc(C(=O)N(C)c3cc(Cl)c(OC)cc3OC)sc2c2ccccc21	-	-	-	-	-	-
CC(C)CC(=O)Nc1nnc(SCc2cc(=O)n3ccccc3n2)s1	.	.	.	-	.	-
CCCN(C(=O)c1cc2c(=O)n(CC)c3ccccc3c2s1)c1ccccc1F	-	-	-	-	-	-
C(=C\c1ccccc1)/CN1CCN(C(c2cccs2)c2nnnn2C2CCCC2)CC1 (centres undefined)	?	?	-	-	-	?
Cc1ccc(F)c(S(=O)(=O)NC(=O)C2(C)CCN2C(=O)CC(c2ccccc2)c2ccccc2)c1 (centres undefined)	-	-	-	-	-	-
CCNC(=O)c1c(NC(=O)COc2ccc(F)cc2)sc2c1CCCC2	-	-	-	-	?	-
O=c1[nH]c2ccccc2n1CCCSCCCn1c(=O)[nH]c2ccccc21	20.6µM	?	-	-	18.4µM	-
O=C(CSc1nc(-c2ccccc2)cs1)NCc1ccco1	-	-	-	-	?	-
O=C1c2ccccc2-c2onc3c(N4CCN(CCO)CC4)cc(N4CCN(C(=O)c5ccco5)CC4)c1c23	?	.	?	17.8µM	?	12.6µM
CCCNC(=S)Nc1ccc(Nc2ccccc2)cc1	-	-	-	-	-	-
CCN(CC)c1ccc(N=Cc2ccc([N+](=O)[O-])o2)cc1	18.4µM	-	-	-	-	-
Cc1ccc(S(=O)(=O)Nc2cc3c(cc2C)n(C)c(=O)c(=O)n3C)c(C)c1	.	.	.	-	.	.
CCOC(=O)C1=C(C)Nc2ncnn2C1/C=C/c1ccccc1 (centres undefined)	?	-	-	-	10µM	-
COc1ccc(NC(=O)c2cc(=O)c3ccc(C)c(C)c3o2)cc1Cl	-	-	-	-	-	-
COC(=O)N1C(=O)[C@@](c2ccc(OC)cc2)(C(C)C)N1C(=O)OC	-	?	-	-	-	?

Bioassay records (PubChem BioAssay)
